# How the values were obtained:
# Assay in all cases: PBM binding z-score (relative to random genomic background probes); higher = stronger binding; sequences stand for … in GC…GCGATTGACAGCGTAGAATGAAGG
# [1] = test system: PPARg:RXRa DBDmut IVT, anti-RXR (DBD mutation: RXRa K156A/R161A, NR concentration 270 nM, RXRa partner concentration 90 nM)
# Outline: (§1)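 Antibodies against each partner of ligand-free nuclear receptor dimers (one per run) detected binding on custom Agilent 4×180K protein-binding microarrays after 1 h incubation. The double-stranded probes had 34-nt variable regions carrying direct-repeat seeds, single-nucleotide variants, half-site ablations and random human genomic background sequences. Binding z-scores, from regression-normalized fluorescence, use the random background probes as reference.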
# [2] = test system: PPARg:RXRa IVT, anti-PPARg (NR concentration 270 nM, RXRa partner concentration 90 nM)
# Outline: as §1
# [3] = test system: PPARg DBDmut:RXRa IVT, anti-PPARg (DBD mutation: PPARg1 K132A/R137A, NR concentration 270 nM, RXRa partner concentration 90 nM)
# Outline: as §1
# [4] = test system: PPARg DBDmut IVT, anti-PPARg (DBD mutation: PPARg1 K132A/R137A, NR concentration 270 nM)
# Outline: as §1
# [5] = test system: PPARg homodimer (NR concentration 180 nM)
# Outline: as §1
# [6] = test system: PXR:RXRa (NR concentration 270 nM, RXRa partner concentration 90 nM)
# Outline: as §1
# [7] = test system: PXR homodimer (NR concentration 270 nM)
# Outline: as §1
# [8] = test system: RARa:RXR (NR concentration 270 nM, RXRa partner concentration 90 nM)
# Outline: as §1
# [9] = test system: RARa homodimer (NR concentration 270 nM)
# Outline: as §1
# [10] = test system: RARb:RXRa (NR concentration 270 nM, RXRa partner concentration 90 nM)
# Outline: as §1
# [11] = test system: RARb homodimer (NR concentration 270 nM)
# Outline: as §1
# [12] = test system: RARg:RXRa (NR concentration 270 nM, RXRa partner concentration 90 nM)
# Outline: as §1
# [13] = test system: RARg homodimer (NR concentration 270 nM)
# Outline: as §1
# [14] = test system: RXRa DBDmut IVT, anti-RXR (DBD mutation: RXRa K156A/R161A, NR concentration 90 nM)
# Outline: as §1
# [15] = test system: RXRa homodimer (NR concentration 180 nM)
# Outline: as §1
# [16] = test system: THRa:RXRa (NR concentration 90 nM, RXRa partner concentration 90 nM)
# Outline: as §1
# [17] = test system: THRa homodimer (NR concentration 90 nM)
# Outline: as §1
# [18] = test system: VDR homodimer (NR concentration 270 nM)
# Outline: as §1
Sequence,PBM binding z-score [1],PBM binding z-score [2],PBM binding z-score [3],PBM binding z-score [4],PBM binding z-score [5],PBM binding z-score [6],PBM binding z-score [7],PBM binding z-score [8],PBM binding z-score [9],PBM binding z-score [10],PBM binding z-score [11],PBM binding z-score [12],PBM binding z-score [13],PBM binding z-score [14],PBM binding z-score [15],PBM binding z-score [16],PBM binding z-score [17],PBM binding z-score [18]
CGTCCAAGGTCAGCAGGTCAGTGAAAGCGACGTG,2.94,3.8,0.0823,-0.0279,3.81,3.7,0.523,4.76,0.465,5.34,5.12,6.35,6.64,2.54,4.82,4,2.28,1.77
CCTCGCAGGACAACAGGAGGTCAGAGCTGCCAGA,-0.0217,0.0775,-0.749,-0.93,1.52,1.89,0.261,2.26,-0.0612,2.28,3.19,2.79,2.57,0.186,1.86,2.51,0.912,1.05
AATATTAGTTGACTTAGGGCAACCGATACGACGC,0.114,0.435,1.41,0.654,0.835,0.143,0.976,0.751,1.92,0.721,0.918,0.615,0.87,0.532,0.76,1.44,0.572,0.87
CCTGCTGGGCCAAAAAGGTCATTGATGCCGATAA,0.633,1.32,-0.602,-0.914,3.24,4.99,3.34,5.41,0.138,3.89,4.32,4.6,4.17,0.818,4.91,3.12,0.279,2.58

# Source: the supplement of paper PMC6555819
